ELG1 genotox – induces genotoxicity in HEK293T cells with luciferase-tagged ELG1 | HEK293T ELG1-luciferase reporter, luminescence, 16 h | Potency, µM (top dose mostly 46 µM), for the others: top-dose activity change, positive = activation, actives largely listed as activators | actives 1.3% (n = 330,000) | AID 504466; also: % of control where 0% means no effect; nearly all actives have a fitted effect of over 60% in size
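Luminescence read-out: rising ELG1-luciferase signal, reflecting elevated ELG1 protein under genetic stress, flags genotoxic compounds. Cells were treated for 16 hr at 37 °C before ONE-Glo detection.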
Rab9 promoter act – Rab9 promoter activation; Potency, µM (highest dose often 9.22 µM), without a hit: at the top dose activation, negative = inhibition, hits mostly activators; Huh7 Rab9 promoter-luciferase reporter, luminescence, 24 h; AID 485297; actives 2.8% (n = 320,000); also: % of control where 0% means no effect; nearly all actives have a fitted effect of over 60% in size
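Huh7 reporter line, Rab9 promoter upstream of luciferase. Compound exposure 24 h at 37 °C in reduced-serum medium with 10% FBS. Read-out: luminescence.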
SMN2 splice enh – increases expression of the SMN2 splice variant; HEK293 SMN2-luciferase splicing reporter, luminescence, 30-36 h; Potency, µM (top dose mostly 46.1 µM), inactives show at the top dose activity change, positive = activation, actives largely listed as activators; actives 2.8% (n = 210,000); AID 1458; also: % of control where 0% means no effect; nearly all actives have a fitted effect of over 55% in size
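HEK293 cells carry an SMN2 minigene-luciferase reporter in which exon 7 inclusion puts luciferase in frame. Cells were seeded at 2000 cells/well, attached for 10-12 hours, then exposed to compounds for 30-36 hours at 37C before ONE-Glo luminescence.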
FLuc modulator – inhibits or activates purified firefly luciferase, miR-21 counter-screen; actives 6.9% (n = 360,000); Potency, µM (series often up to 57.5 µM), for inactives: top-dose activity change, negative = inhibition, hits mostly inhibitors; AID 588342; purified FLuc, Km substrates, luminescence inhibition; P08659;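 also: plate controls were vehicle for no effect and reference inhibitor for full effect; nearly all actives have a fitted effect of over 55% in size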
Target sequence (P08659 whole entry, looked up): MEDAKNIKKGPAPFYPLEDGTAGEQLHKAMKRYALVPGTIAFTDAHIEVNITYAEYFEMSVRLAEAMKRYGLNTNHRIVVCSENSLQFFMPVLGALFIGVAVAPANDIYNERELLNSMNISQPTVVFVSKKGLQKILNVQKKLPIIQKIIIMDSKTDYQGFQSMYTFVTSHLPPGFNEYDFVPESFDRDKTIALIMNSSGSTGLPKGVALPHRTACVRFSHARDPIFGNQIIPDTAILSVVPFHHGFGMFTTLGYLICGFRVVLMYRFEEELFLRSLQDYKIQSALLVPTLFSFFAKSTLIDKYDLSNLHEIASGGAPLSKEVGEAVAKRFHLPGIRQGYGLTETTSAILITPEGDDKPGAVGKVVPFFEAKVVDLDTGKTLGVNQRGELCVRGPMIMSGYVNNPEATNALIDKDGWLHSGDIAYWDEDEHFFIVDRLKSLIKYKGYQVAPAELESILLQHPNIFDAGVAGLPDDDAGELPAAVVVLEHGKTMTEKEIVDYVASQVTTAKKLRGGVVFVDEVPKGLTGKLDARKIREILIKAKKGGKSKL
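Biochemical qHTS of compounds, final roughly 60 µM downward over six points, against 10 nM purified firefly luciferase using Km concentrations of substrates (10 uM D-luciferin, 10 uM ATP) in Tris acetate pH 7.5 buffer; luminescence output.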
NPC1 promoter act – activators of NPC1 promoter | Huh7 NPC1 promoter luciferase reporter, 24 h | Potency, µM (doses to about 9.22 µM), for the others: at the highest dose activation, usual class: activators | AID 485313 | actives 2.4% (n = 320,000); also: % of control where 0% means no effect; nearly all actives have a fitted effect of over 60% in size
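Huh7 cells stably carrying NPC1 promoter–luciferase, plated in Opti-MEM with 10% FBS for 2 h, were exposed to compound in DMSO for 24 h at 37 °C; luciferase reagent was added for 10 min and luminescence read.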
* hit, by the source's call; ? = inconclusive; · = no result shown; [ ] = dose if it differs, or a comment. Hits are enriched below; roughly 7.4% of the tested compounds scored in any of these assays. Calls follow the shape of the dose curve; as a rule, active = well fitted curve in the direction sought with a large enough effect; inconclusive = small, poorly fitted or top-dose-only effect, or another doubt; inactive = no such curve, though single readings can be large; an effect the other way counts as inactive or inconclusive. Potency is read from the fitted curve at half-maximal effect.

SMILES	ELG1 genotox	Rab9 promoter act	SMN2 splice enh	FLuc modulator	NPC1 promoter act
Cc1cc(-c2nnc(CCC(=O)N(C)CCc3ccccc3)o2)no1	?	9%	·	?	-3%
CC(C)=C[C@H]1[C@@H](C(=O)Oc2ccccc2C(C)C)C1(C)C	·	·	-6%[9.22 µM]	·	·
COc1ccc(-c2nnc(SCC(=O)Oc3cc(C)ccc3C)o2)cc1	·	·	·	0%	·
COCCCN=C1NN=C(c2cc(C)n(-c3ccccc3)c2C)CS1	?	1.3µM*	-63%	4.3µM*	?
Cc1ccc(NC(=S)c2nc3ccccc3[nH]2)c(C)c1	?	3.5µM*	5.6µM*	1.7µM*	3.5µM*
CCC(C)c1ccc(NC(=O)Nc2cnccn2)cc1 (stereo unspecified)	?	?	·	6.7µM*	-6%
COc1ccccc1/C=C/C=C1\Oc2c(ccc(O)c2CN(C)C)C1=O	2%	2%	·	3µM*	2%
N#C/C(=C/c1cccnc1)c1ccccc1	4%	3%	·	-16%	4%
O=C(O)COn1c(-c2ccc(Cl)cc2)nc2ccc(Cl)cc21	?	7%	16%	9.5µM*	2%
CCn1c(C(=O)N2CCCC(C(=O)N3CCN(c4cc(C)ccc4C)CC3)C2)cc2sccc21 (stereo unspecified)	·	·	-43%	-16%	·
COC(=O)c1cccc(NC(=O)c2ccc(OC)c(Cl)c2)c1	6%	?	?	11µM*	?
O=C(O)c1c(NC(=O)c2cccc3ccccc23)sc2c1CCC2	-19%	-5%[1.84 µM]	4%	?	9%
CCNC(=O)CSc1nnc(-c2cccs2)o1	3%	-4%	22%	-3%	-7%
Cc1ccc(S(=O)(=O)c2cc3cc(C(=O)Nc4ccc(C)cc4C)ccc3oc2=O)cc1	·	·	10%	-2%	·
COc1cccc(NC(=O)c2ccccc2-c2nc(-c3cccc(C)c3)no2)c1	1%	26%	-5%	17µM*	?
COc1ccc(/C=C/C(=O)NC(=S)N2CCN(C)CC2)cc1	12%	-1%	2%	?	-2%
CC(C)(C)c1ccc(OCCC(=O)OCC(=O)NCc2ccccc2)cc1	6%	-6%	·	19µM*	0%
COc1cc(NC(=O)CC2C(=O)N(c3cccc(C)c3)C(=O)N2Cc2cccs2)cc(OC)c1 (stereo unspecified)	·	·	·	-9%	·
COc1ccc(NC(=O)COC(=O)Cc2ccc(-c3ccccc3)cc2)c(OC)c1	1%	1%	4%	13µM*	-6%
Cc1ccc(-c2cc(C(=O)NCc3ccc4c(c3)OCO4)[nH]n2)c(O)c1C	-1%	-1%	-12%	19µM*	-1%
COc1ccc(-c2nsc3c(N4CCN(S(=O)(=O)c5ccccc5)CC4)ncnc23)cc1	4%	-8%	-18%	-1%	-3%
O=C(Oc1ccc(F)cc1)c1ccc2c(=O)n3c(nc2c1)CCC3	0%	-2%	·	12µM*	1%
CC(=O)c1ccc(S(=O)(=O)Nc2cccc(-c3cn4c(n3)SCC4)c2)cc1	-6%	5%	-40%	-15%	3%
CC(C)=CC[C@@H](O)C1=CC(=O)c2c(O)ccc(O)c2C1=O	·	·	-99%	·	·
CCC(=O)N1CCc2cc(CNC(=O)c3cccc(N(C)C)c3)ccc21	·	·	·	-14%	·
SMILES	ELG1 genotox	Rab9 promoter act	SMN2 splice enh	FLuc modulator	NPC1 promoter act
CC(=O)c1ccc(NC(=O)c2cccc(NC(=O)c3ccccc3)c2)cc1	10%	29%	·	?	16%
Cc1cc2cc3c(cc2nc1SCc1ccccn1)OCCO3	10%	?	-11%[1.84 µM]	?	-4%
COc1ccc(CCn2c(=O)c3cccnc3n(CC(=O)Nc3ccc(C)c(F)c3)c2=O)cc1OC	·	·	8%	-4%	·
Cc1ccc2oc(-c3cc(NC(=O)/C=C/c4ccco4)ccc3Cl)nc2c1	·	·	-5%	?	·
CCC(C)NC(=O)CNC(=O)c1nn(-c2ccc(OC)cc2OC)c(=O)c2ccccc12 (stereo unspecified)	-3%	3%	·	-5%	4%
O=c1c2c([N+](=O)[O-])cc([N+](=O)[O-])cc2sn1Cc1ccccc1	-1%	5%	·	9.5µM*	-4%
O=C(OCC(=O)c1ccc[nH]1)c1ccc(Cl)c(Cl)c1	-2%	·	·	·	·
O=C(CSC1=NCCS1)Nc1nc2c(s1)CCCC2	8%	?	30%	17µM*	?
O=C(N/N=C/c1ccc2c(c1)OCO2)c1ccccn1	?	0.4µM*	3.5µM*	2.1µM*	0.32µM*
CC(C)NC(=O)CN1C(=O)c2cccnc2Sc2ccccc21	·	·	·	-10%	·
CN1C(=O)C2(Oc3ccccc3C3CC(c4ccccc4)=NN32)c2ccccc21 (stereo unspecified)	0%	-12%	11%	?	3%
Cc1ccc(Cl)cc1NC(=O)Nc1cn(CC(C)C)c(=O)c2ccccc12	·	·	2%	1%	·
N#Cc1ccccc1OCC(=O)Nc1ccc2c(c1)OCCO2	?	1.4µM*	·	9.5µM*	?
C/C(=N\NC(=O)c1cc(C)[nH]n1)c1ccc(-c2ccccc2)cc1	14%	17%	·	-17%	26%
Clc1ccccc1CN1CCN(/N=C/C=C/c2ccco2)CC1	7%	?	·	24µM*	27%
COc1ccc(C(=O)N2CCC3(CC2)CCN(c2cccc(-c4ccccc4)c2)CC3)cc1	·	·	-50%	·	·
CCc1ccc(Oc2cc(C)nc(N)n2)cc1	?	3.2µM*	10µM*	4.3µM*	3.2µM*
COc1ccc(Cn2c(=O)c3oc4ccccc4c3n(Cc3ccc(F)cc3)c2=O)cc1	·	·	·	-3%	·
Clc1cccc(Nc2ncnc3c2nc2n3CCCCC2)c1	·	·	·	6.7µM*	·
CCCOc1ccc(-c2nnn(CC(=O)N3CCCC(C)C3)n2)cc1 (stereo unspecified)	0%	-2%	·	15µM*	-2%
Cc1ccc(NC(=S)NC(=O)C2CC2)c(C)c1	21µM*	?	·	15µM*	?
CC1CCN(c2nc3ccccc3nc2N2CCC(C)CC2)CC1	·	·	4%	3%	·
O=C(Nc1ccc2c(c1)OCCO2)c1ccc(NC(=O)C2CCCO2)cc1 (stereo unspecified)	5%	22%	-5%	12µM*	14%
Cc1ccc(-c2cc(C(F)(F)F)n3nc(C(=O)Nc4sc5c(c4C#N)CCC(C)C5)cc3n2)cc1 (stereo unspecified)	·	·	1%	2%	·
O=c1c2cn[nH]c2[nH]c(=S)n1-c1ccccc1Cl	3%	0%	·	-7%	-4%
SMILES	ELG1 genotox	Rab9 promoter act	SMN2 splice enh	FLuc modulator	NPC1 promoter act
O=[N+]([O-])c1ccccc1N/N=C/c1c[nH]c2ccccc12	4.1µM*	1%	13µM*	4.3µM*	?
Brc1ccc(-c2ccc(/C=N/Nc3nncc(-c4ccccc4)n3)o2)cc1	-1%	-1%	-4%	-11%	2%
CN1CCN(c2ccc(-c3ccnn3C(=O)Nc3cccc(C(F)(F)F)c3)cc2)CC1	?	23%[1.84 µM]	13µM*	21µM*	3.5µM*
Nc1nc(Nc2ccccc2)nc2ccccc12	?	0.63µM*	14µM*	1.3µM*	0.56µM*
CC(=O)Nc1c(C)nn(-c2ccccc2)c1N1CCC(C(=O)Nc2ccc(F)cc2Cl)CC1	·	·	·	-1%	·
OC(CN1CCNCC1)Cn1c2ccc(Br)cc2c2cc(Br)ccc21 (stereo unspecified)	·	·	-6%	·	·

Compound activity: PubChem, National Center for Advancing Translational Sciences (NCATS)
